Measurements published in the supplement of paper PMC10849652.
About 7,900 targets were measured; listed, in parts, are those with a hit and a random draw of the rest. About 0.6% of all pairs of compound and target were hits.

Columns and labels:
Test in all cases: log2 fold change, soluble protein after heating vs DMSO (PISA); higher = thermal stabilisation; K562 cells, 10 uM, 30 min; active = over 0.2 and 3.5 SD of the protein, either way, in both replicates (recomputed)
erlotinib = compound: C#Cc1cccc(Nc2ncnc3cc(OCCOC)c(OCCOC)cc23)c1 [erlotinib]
Procedure, shortened: (§1)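 K562 cells at 2×10^6 cells/mL were treated with 10 μM compound for 30 min. Aliquots were heated for 3 min across 48°C-58°C, pooled, and extracted in PBS with 0.5% NP-40 at 4°C; soluble protein was the supernatant after 21,000xg for 90 min. Soluble protein was quantified by TMTpro 16plex LC-MS/MS with channel sums equalised, and reported as log2 fold change in thermal stability against DMSO controls, with values from duplicates.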

[1] = compound: C/C(=N\NC(=O)C1=CC(=CC=C1)S(=O)(=O)N2CCOCC2)/C3=C(C=CC(=C3)Cl)O
Procedure, shortened: as §1

[2] = compound: C1=CC(=C(C=C1Cl)C2=NC3=NC=CN=C3C(=N2)NC4=CC=NC=C4)F
Procedure, shortened: as §1

[3] = compound: C1=CC(=CC=C1C2=NC3=C(N2)C=C(C=C3)C(=O)N)OC4=CC=C(C=C4)Cl
Procedure, shortened: as §1

[4] = compound: C1=CC2=C(C=CC(=C2)/C=C\3/C(=O)NC(=NCC4=CC=CS4)S3)N=C1
Procedure, shortened: as §1

[5] = compound: C1=CC2=NC=CN=C2C=C1/C=C/3\C(=O)NC(=O)S3
Procedure, shortened: as §1

[6] = compound: C1=CC=C(C=C1)C2=NC(=C(N2)C3=CC=NC=C3)C4=CC(=C(C=C4)Cl)O
Procedure, shortened: as §1

[7] = compound: C1=CC=C2C(=C1)C3=NNC4=CC=CC(=C43)C2=O
Procedure, shortened: as §1

[8] = compound: C1CCN(C1)C(=O)NC2=CC=CC(=C2)NC3=NC=C(C(=N3)NCCC4=CN=CN4)Br
Procedure, shortened: as §1

[9] = compound: C1CN(CCC1(CC2=CC=C(C=C2)Cl)N)C3=NC=NC4=C3C=CN4
Procedure, shortened: as §1

Measured: log2 fold change

GATD1 (UniProt Q8NB37)
UniProt Q8NB37, sequence (Q8NB37 whole entry, looked up): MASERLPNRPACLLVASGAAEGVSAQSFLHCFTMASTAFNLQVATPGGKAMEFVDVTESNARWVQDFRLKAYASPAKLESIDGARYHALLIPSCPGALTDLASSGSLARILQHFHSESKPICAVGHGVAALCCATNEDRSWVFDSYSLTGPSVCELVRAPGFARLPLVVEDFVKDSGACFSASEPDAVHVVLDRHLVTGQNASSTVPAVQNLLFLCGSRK
inactive: erlotinib 0.028 | [1] -0.006 | [2] 0.111 | [3] -0.012 | [4] 0.057 | [5] 0.007 | [6] -0.01 | [7] 0.047 | [8] -0.006 | [9] 0.098

FHOD1 (UniProt Q9Y613)
inactive: erlotinib -0.002 | [1] -0.259 | [2] -0.337 | [3] -0.059 | [4] 0.059 | [5] 0.146 | [6] -0.034 | [7] -0.007

FBXO6 (UniProt Q9NRD1)
UniProt Q9NRD1, sequence (Q9NRD1 whole entry, looked up): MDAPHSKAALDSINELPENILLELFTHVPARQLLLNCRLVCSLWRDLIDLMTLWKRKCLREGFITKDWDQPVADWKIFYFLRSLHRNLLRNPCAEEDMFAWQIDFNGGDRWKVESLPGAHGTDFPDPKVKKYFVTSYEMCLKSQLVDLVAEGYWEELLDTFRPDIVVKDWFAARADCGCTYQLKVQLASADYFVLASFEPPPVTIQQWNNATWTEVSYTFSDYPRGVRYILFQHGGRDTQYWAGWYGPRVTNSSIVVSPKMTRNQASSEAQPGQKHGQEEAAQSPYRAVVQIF
inactive: erlotinib -0.069 | [1] 0.046 | [2] 0.075 | [3] 0.007 | [4] 0.048 | [5] 0.007 | [6] 0.021 | [7] 0.002 | [8] -0.031 | [9] 0

GBF1 (UniProt Q92538)
UniProt Q92538, sequence (Q92538 whole entry, looked up): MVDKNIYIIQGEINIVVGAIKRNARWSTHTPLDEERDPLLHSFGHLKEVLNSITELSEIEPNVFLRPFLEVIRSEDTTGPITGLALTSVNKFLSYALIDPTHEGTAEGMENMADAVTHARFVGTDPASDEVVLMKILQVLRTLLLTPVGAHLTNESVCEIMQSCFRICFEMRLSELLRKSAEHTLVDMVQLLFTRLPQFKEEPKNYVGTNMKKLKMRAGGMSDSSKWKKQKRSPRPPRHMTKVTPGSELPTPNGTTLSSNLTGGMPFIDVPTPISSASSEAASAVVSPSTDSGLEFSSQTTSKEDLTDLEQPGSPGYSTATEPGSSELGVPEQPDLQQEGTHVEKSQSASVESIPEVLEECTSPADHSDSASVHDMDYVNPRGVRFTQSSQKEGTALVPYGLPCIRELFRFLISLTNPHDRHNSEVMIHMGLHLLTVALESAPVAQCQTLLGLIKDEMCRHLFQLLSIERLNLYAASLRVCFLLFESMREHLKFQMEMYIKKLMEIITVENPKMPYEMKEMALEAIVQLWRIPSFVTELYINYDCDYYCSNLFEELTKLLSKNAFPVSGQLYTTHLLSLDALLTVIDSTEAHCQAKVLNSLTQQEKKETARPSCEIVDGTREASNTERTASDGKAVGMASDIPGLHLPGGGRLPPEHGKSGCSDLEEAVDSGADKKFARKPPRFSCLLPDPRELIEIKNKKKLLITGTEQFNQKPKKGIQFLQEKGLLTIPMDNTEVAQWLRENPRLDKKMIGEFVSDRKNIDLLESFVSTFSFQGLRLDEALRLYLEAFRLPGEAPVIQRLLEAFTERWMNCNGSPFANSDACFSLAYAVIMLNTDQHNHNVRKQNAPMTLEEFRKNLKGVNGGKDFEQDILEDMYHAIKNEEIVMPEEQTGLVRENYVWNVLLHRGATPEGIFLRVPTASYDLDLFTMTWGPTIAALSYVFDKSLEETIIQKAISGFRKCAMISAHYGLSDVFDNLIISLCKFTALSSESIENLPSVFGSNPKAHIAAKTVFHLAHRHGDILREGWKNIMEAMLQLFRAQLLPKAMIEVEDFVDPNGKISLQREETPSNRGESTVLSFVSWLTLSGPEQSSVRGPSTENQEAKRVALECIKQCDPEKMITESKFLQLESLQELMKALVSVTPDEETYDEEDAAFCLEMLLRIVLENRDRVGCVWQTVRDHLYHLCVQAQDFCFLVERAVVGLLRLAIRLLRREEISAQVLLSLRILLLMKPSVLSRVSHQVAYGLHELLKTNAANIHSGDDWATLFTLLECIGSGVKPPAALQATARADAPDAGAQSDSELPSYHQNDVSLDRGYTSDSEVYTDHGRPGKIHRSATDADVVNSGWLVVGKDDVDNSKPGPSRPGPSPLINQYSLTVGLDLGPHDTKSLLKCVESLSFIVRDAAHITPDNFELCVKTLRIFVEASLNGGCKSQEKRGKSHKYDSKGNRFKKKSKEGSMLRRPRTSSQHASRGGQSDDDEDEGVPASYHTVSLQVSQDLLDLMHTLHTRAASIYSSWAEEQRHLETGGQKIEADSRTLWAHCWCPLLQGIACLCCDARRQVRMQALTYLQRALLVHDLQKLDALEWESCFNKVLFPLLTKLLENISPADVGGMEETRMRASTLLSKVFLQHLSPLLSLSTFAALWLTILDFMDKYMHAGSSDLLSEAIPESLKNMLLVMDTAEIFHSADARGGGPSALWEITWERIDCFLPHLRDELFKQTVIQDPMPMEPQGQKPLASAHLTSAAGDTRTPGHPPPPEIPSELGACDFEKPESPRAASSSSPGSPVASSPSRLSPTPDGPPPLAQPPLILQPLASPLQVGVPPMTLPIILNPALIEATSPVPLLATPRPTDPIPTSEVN
inactive: erlotinib -0.012 | [1] 0.077 | [2] -0.049 | [3] -0.022 | [4] 0.075 | [5] 0.028 | [6] -0.036 | [7] 0.033 | [8] -0.026 | [9] -0.052

GOLPH3 (UniProt Q9H4A6)
inactive: erlotinib 0.008 | [1] 0.073 | [2] 0.104 | [3] -0.014 | [4] 0.011 | [5] 0.008 | [6] 0.051 | [7] -0.007 | [8] -0.101 | [9] 0.043

HMG20A (UniProt Q9NP66)
inactive: erlotinib -0.005 | [1] 0.125 | [2] -0.09 | [3] 0.017 | [4] -0.281 | [5] -0.009 | [7] 0.001 | [8] -0.013 | [9] 0.006
active: [6] 0.429

GTF2H3 (UniProt Q13889)
inactive: erlotinib -0.002 | [1] 0.041 | [2] -0.115 | [3] 0.051 | [4] 0.027 | [5] -0.017 | [6] 0.014 | [7] 0.012 | [8] -0.004 | [9] 0.044

IFRD1 (UniProt O00458)
UniProt O00458, sequence (O00458 whole entry, looked up): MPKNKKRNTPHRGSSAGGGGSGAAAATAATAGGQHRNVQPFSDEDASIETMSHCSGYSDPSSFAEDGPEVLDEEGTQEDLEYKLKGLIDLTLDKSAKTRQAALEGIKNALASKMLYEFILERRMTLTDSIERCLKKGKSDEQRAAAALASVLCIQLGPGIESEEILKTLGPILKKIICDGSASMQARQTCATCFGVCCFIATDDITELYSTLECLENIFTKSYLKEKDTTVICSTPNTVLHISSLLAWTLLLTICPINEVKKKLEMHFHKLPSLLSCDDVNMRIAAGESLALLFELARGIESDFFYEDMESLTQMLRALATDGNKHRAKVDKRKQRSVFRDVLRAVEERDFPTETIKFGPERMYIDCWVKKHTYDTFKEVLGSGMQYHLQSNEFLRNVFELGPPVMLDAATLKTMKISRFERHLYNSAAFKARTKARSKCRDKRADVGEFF
inactive: erlotinib 0.226 | [1] -0.021 | [2] -0.124 | [3] -0.008 | [4] 0.134 | [5] 0.199 | [6] -0.013 | [7] 0.068 | [8] 0.042 | [9] -0.04

GEMIN5 (UniProt Q8TEQ6)
inactive: erlotinib -0.007 | [1] 0.066 | [2] -0.049 | [3] 0.023 | [4] 0.037 | [5] 0.045 | [6] 0.01 | [7] 0.01 | [8] 0.015 | [9] 0.017

GTF2E2 (UniProt P29084)
UniProt P29084, sequence (P29084 whole entry, looked up): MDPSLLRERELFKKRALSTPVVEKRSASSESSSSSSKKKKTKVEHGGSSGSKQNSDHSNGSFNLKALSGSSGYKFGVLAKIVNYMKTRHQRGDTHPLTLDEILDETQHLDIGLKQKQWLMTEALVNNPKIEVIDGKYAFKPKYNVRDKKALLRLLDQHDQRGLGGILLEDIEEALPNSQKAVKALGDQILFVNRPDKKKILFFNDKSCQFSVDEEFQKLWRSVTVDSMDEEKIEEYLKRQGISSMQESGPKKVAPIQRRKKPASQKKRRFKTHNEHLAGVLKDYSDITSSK
inactive: erlotinib 0.028 | [1] 0.137 | [2] 0.048 | [3] -0.001 | [4] 0.09 | [5] 0.003 | [6] -0.002 | [7] 0.03 | [8] -0.03 | [9] -0.13

GTPBP6 (UniProt O43824)
inactive: erlotinib -0.091 | [1] -0.017 | [2] -0.137 | [3] 0.01 | [4] 0.041 | [5] 0.066 | [6] -0.036 | [7] -0.05 | [8] 0.06 | [9] 0.027

HMOX2 (UniProt P30519)
inactive: erlotinib 0.065 | [1] 0.057 | [2] 0.039 | [3] -0.038 | [4] 0.024 | [5] -0.023 | [6] 0.03 | [7] 0.032 | [8] -0.04 | [9] 0.016

HPCAL1 (UniProt P37235)
inactive: erlotinib 0.011 | [1] 0.048 | [2] 0.029 | [3] 0 | [4] 0 | [5] 0.057 | [6] -0.063 | [7] 0.002 | [8] 0.013 | [9] -0.034

GYG1 (UniProt P46976)
UniProt P46976, sequence (P46976 whole entry, looked up): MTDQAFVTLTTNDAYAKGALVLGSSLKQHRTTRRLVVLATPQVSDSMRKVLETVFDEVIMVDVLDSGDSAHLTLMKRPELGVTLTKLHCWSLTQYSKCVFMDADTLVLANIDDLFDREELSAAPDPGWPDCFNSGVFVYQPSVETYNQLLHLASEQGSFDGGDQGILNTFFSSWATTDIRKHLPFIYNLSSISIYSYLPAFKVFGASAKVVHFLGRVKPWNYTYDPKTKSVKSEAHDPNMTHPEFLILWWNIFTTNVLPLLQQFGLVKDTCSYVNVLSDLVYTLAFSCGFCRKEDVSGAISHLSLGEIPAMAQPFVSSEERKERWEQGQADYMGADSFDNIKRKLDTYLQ
inactive: erlotinib -0.064 | [1] 0.016 | [2] -0.23 | [3] 0.005 | [4] 0.089 | [5] -0.039 | [6] -0.109 | [7] 0.083 | [8] -0.075 | [9] -0.027

GLS isoform 3 (UniProt O94925)
inactive: erlotinib 0.09 | [1] 0.156 | [2] -0.041 | [3] -0.094 | [4] 0.027 | [5] 0.004 | [6] 0 | [7] -0.082 | [8] -0.11 | [9] -0.12

ICMT (UniProt O60725)
inactive: erlotinib 0.059 | [1] -0.081 | [2] 0.015 | [3] -0.001 | [4] 0.214 | [5] -0.064 | [6] 0.122 | [7] -0.038 | [8] -0.206 | [9] -0.032

HAUS4 (UniProt Q9H6D7)
inactive: erlotinib -0.112 | [1] 0.097 | [2] 0.041 | [3] -0.095 | [4] 0.018 | [5] -0.065 | [6] -0.085 | [7] -0.087 | [8] -0.001 | [9] 0.001

IFRD2 isoform 2 (UniProt Q12894)
inactive: erlotinib 0.204 | [1] -0.109 | [2] 0.003 | [3] 0.084 | [4] 0.048 | [5] 0.082 | [6] -0.051 | [7] 0.118 | [8] 0.302 | [9] 0.04

IFITM3 (UniProt Q01628)
inactive: erlotinib -0.093 | [1] -0.031 | [3] 0.042 | [4] -0.041 | [5] 0.058 | [6] 0.118 | [7] -0.01 | [8] -0.016 | [9] -0.03
active: [2] -0.471

HDAC7 isoform 5 (UniProt Q8WUI4)
inactive: erlotinib 0.025 | [1] 0.057 | [2] -0.08 | [3] 0.007 | [4] -0.126 | [5] -0.008 | [6] -0.037 | [7] -0.171 | [8] -0.056 | [9] 0.025

GATA1 (UniProt P15976)
UniProt P15976, sequence (P15976 whole entry, looked up): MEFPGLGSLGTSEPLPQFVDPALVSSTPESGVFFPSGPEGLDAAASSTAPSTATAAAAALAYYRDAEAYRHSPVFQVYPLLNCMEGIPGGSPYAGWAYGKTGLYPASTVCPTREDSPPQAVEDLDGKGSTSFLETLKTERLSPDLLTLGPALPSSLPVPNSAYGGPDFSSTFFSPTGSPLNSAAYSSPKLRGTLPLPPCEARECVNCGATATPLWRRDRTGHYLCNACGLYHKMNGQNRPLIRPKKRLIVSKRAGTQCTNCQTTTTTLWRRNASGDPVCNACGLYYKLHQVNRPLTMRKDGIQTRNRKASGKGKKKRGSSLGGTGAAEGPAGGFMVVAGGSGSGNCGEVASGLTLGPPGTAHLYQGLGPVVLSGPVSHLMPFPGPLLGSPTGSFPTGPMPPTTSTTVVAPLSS
inactive: erlotinib 0.05 | [1] 0.024 | [2] -0.021 | [3] -0.015 | [4] 0.032 | [5] 0.028 | [6] -0.021 | [7] -0.083 | [8] 0.031 | [9] -0.004

GHDC (UniProt Q8N2G8)
inactive: erlotinib 0.062 | [1] 0.046 | [2] -0.002 | [3] 0.013 | [4] 0.011 | [5] 0.003 | [6] -0.021 | [7] -0.008 | [8] -0.009 | [9] 0.06

HDAC2 (UniProt Q92769)
UniProt Q92769, sequence (Q92769 whole entry, looked up): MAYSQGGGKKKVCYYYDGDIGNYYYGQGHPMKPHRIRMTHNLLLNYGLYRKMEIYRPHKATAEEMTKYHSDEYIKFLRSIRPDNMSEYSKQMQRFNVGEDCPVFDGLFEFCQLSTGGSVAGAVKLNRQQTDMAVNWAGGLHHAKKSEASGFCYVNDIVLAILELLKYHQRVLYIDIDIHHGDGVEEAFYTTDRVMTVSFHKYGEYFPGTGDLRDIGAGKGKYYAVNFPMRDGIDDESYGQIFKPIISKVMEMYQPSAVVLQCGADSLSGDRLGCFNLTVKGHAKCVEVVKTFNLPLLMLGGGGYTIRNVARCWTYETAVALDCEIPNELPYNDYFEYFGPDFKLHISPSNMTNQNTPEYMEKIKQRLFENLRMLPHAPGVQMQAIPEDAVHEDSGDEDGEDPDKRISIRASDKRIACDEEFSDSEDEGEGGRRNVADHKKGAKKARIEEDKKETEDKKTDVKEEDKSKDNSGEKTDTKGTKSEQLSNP
inactive: [1] 0.013 | [2] -0.02 | [3] -0.012 | [4] 0.006 | [5] 0.002 | [6] -0.011 | [7] -0.011 | [8] -0.025 | [9] 0.023
active: erlotinib 0.757

HADHA (UniProt P40939)
inactive: erlotinib -0.085 | [1] 0.122 | [2] 0.044 | [3] -0.18 | [4] 0.042 | [5] 0.02 | [6] 0.07 | [7] 0.271 | [8] -0.214 | [9] 0.171

GTF2A1 (UniProt P52655)
inactive: erlotinib -0.011 | [1] -0.052 | [2] 0.001 | [3] -0.011 | [4] -0.094 | [5] 0.034 | [6] -0.021 | [7] -0.029 | [8] -0.024 | [9] 0.036

HP1BP3 (UniProt Q5SSJ5)
inactive: erlotinib 0.071 | [1] -0.035 | [2] -0.04 | [3] 0.028 | [4] 0.069 | [5] 0.064 | [6] -0.013 | [7] -0.044 | [8] 0.027 | [9] -0.155

GALNT1 (UniProt Q10472)
inactive: erlotinib -0.001 | [1] -0.014 | [2] -0.069 | [3] 0.022 | [4] 0.031 | [5] 0.006 | [6] 0.06 | [7] -0.003 | [8] 0.004 | [9] 0.06

FIBP (UniProt O43427)
UniProt O43427, sequence (O43427 whole entry, looked up): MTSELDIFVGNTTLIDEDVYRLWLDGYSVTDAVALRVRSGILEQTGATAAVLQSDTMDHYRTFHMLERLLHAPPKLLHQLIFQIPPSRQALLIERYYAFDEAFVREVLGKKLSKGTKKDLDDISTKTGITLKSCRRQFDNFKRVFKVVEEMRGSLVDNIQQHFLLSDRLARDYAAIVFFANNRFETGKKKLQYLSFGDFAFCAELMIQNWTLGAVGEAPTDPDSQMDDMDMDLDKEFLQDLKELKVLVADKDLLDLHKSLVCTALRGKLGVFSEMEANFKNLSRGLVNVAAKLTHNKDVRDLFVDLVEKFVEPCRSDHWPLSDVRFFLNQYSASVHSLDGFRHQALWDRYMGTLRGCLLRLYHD
inactive: erlotinib 0.023 | [1] 0.088 | [2] 0.011 | [3] -0.002 | [4] 0.107 | [5] -0.023 | [6] -0.032 | [7] 0.011 | [8] -0.144 | [9] 0.125

GSTP1 (UniProt P09211)
inactive: erlotinib 0.021 | [1] 0.038 | [2] 0.013 | [3] -0.016 | [4] 0.041 | [5] 0.037 | [6] 0.014 | [7] 0.005 | [8] 0.021 | [9] 0.057

HBZ (UniProt P02008)
UniProt P02008, sequence (P02008 whole entry, looked up): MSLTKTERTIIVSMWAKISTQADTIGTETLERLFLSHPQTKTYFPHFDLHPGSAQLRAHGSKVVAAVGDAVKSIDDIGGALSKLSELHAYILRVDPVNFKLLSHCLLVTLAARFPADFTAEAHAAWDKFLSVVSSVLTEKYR
inactive: erlotinib -0.013 | [1] 0.077 | [2] 0.252 | [3] 0.042 | [4] 0.143 | [5] 0.006 | [6] 0.118 | [7] 0.017 | [8] -0.034 | [9] 0.043
